Results: ChEMBL document CHEMBL1157539, “Thousands of chemical starting points for antimalarial lead identification” (Nature, 2010)

How the values were obtained:
Type in all cases: functional
Plasmodium falciparum [1] = experiment: GSK_TCMDC: Inhibition of Plasmodium falciparum 3D7 in whole red blood cells, using parasite LDH activity as an index of growth. Test compounds present at 2uM
Plasmodium falciparum [2] = experiment: GSK_TCMDC: Inhibition of Plasmodium falciparum Dd2 in whole red blood cells, using parasite LDH activity as an index of growth. Test compounds present at 2uM
HepG2 = experiment: GSK_TCMDC: Percent inhibition of human HepG2 cell line. Test compounds present at 10uM.

| Structure (SMILES) | Inhibition (Plasmodium falciparum [1]) [%] | Inhibition (Plasmodium falciparum [2]) [%] | Inhibition (HepG2) [%] |
| --- | --- | --- | --- |
| COc1cc(C(=O)NC2CC(C)(C)NC(C)(C)C2)ccc1-c1cc2cc(Cl)c(Cl)cc2[nH]1.O=C(O)C(F)(F)F | 99 | 31 | 41 |
| COc1cc(Nc2nccc(-c3c(-c4cccc(NC(=O)c5c(F)cccc5F)c4)nn4ncccc34)n2)cc(OC)c1OC | 98 | 97 | 96 |
| Fc1ccc(NC(=S)NCCc2ccccc2)cc1 | 99 | 0 | 0 |
| Br.CC(CON1C(N)=NC(N)=NC1(C)C)c1ccc(Cl)cc1Cl (configuration not stated) | 97 | 95 | 64 |
